From paper PMC7862700, “An all-to-all approach to the identification of sequence-specific readers for epigenetic DNA modifications on cytosine” come the findings set out here.

Holding throughout (assay): DAPPL (digital affinity profiling via proximity ligation, sequencing); 10 mM Tris-HCl pH 7.5, 50 mM NaCl, 1 mM DTT, 4% glycerol, room temperature, 30 min; GST-TFs on glutathione beads, 16-mer random dsDNA library, 0.1% formaldehyde crosslink after washing; high values mean tight binding
The target of one assay is T1, FLI1 (Homo sapiens, UniProt Q01543 1-452).
T1 sequence: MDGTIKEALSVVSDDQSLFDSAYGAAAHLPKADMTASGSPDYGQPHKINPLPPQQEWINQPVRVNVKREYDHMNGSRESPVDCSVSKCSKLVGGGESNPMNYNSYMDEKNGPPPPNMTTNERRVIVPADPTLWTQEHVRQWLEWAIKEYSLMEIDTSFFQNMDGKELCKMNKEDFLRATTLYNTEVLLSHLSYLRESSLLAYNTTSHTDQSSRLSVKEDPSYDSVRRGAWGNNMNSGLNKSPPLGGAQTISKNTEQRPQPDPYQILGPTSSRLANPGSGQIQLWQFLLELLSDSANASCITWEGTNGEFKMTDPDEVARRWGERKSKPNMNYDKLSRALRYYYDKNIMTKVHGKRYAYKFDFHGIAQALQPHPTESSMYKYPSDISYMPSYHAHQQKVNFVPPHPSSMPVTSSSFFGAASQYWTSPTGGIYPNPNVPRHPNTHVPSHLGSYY
As to conditions: protein: recombinant; tags: N-terminal GST; dsDNA, one strand shown. The gist of the method:
(§1)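 Beads coated with glutathione captured GST-fused human transcription factors that had been expressed in yeast, and the factors were then given DNA barcodes and pooled with a tag-only sample. The pools were incubated with 200 nmole of a random double-stranded 16-mer DNA library in Tris/NaCl/DTT/glycerol buffer for 30 min at room temperature, washed, crosslinked with 0.1% formaldehyde and proximity-ligated with BsaI/T4 ligase at 37 °C for 1 h. PCR amplification and Illumina NextSeq500 sequencing came last. Binding signal is each hexamer's read frequency for a factor divided by its frequency for the tag-only sample.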

A further assay concerns the target T2, ELK1 (Homo sapiens, UniProt P19419 1-428).
T2 sequence: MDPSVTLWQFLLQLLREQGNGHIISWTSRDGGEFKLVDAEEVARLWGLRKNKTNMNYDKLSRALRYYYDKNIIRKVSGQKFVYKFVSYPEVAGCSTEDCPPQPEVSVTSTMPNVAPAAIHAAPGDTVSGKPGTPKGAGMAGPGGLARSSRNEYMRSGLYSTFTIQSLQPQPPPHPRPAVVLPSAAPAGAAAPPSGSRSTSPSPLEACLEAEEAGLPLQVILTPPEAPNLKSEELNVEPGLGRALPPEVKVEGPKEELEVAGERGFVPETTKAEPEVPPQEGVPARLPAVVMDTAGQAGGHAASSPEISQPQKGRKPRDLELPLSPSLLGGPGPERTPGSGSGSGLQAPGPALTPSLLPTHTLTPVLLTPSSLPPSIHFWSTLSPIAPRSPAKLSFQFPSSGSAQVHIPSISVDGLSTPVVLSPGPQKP
As to conditions: protein: recombinant; tags: N-terminal GST; dsDNA, one strand shown. The gist of the method: as §1

Another assay deals with T3, GABPA (Homo sapiens, UniProt Q06546 1-454).
T3 sequence: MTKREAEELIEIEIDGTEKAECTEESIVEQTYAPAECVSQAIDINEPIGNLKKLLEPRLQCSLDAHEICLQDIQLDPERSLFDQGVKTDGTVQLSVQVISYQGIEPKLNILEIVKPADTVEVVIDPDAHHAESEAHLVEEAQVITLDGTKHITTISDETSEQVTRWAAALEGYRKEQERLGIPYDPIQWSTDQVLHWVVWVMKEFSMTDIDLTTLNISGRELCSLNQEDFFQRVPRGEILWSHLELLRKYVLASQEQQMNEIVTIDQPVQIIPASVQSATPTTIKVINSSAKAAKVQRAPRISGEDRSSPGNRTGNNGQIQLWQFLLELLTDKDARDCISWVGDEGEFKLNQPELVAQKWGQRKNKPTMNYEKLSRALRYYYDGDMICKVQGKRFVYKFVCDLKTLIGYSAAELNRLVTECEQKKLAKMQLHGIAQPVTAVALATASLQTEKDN
Conditions: protein: recombinant; tags: N-terminal GST; dsDNA, one strand shown. The gist of the method:
as §1

Another assay addresses T4, ERG (Homo sapiens, UniProt P11308 1-479).
T4 sequence: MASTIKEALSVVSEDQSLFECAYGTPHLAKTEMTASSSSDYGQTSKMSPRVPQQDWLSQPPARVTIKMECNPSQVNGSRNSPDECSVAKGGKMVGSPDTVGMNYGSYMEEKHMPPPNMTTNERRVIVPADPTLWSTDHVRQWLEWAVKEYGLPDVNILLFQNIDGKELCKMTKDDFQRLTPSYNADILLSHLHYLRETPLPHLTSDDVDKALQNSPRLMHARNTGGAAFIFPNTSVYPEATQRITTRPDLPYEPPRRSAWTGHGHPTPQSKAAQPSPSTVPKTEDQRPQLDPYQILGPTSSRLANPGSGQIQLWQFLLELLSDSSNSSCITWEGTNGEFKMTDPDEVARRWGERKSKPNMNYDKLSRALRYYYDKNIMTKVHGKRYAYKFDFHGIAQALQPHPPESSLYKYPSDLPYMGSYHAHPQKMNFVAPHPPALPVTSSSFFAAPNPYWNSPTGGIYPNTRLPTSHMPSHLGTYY
Conditions: protein: recombinant; tags: N-terminal GST; dsDNA, one strand shown. A digest of the protocol: as §1

In the next assay the target is ELF1 (Homo sapiens, UniProt P32519 1-619). As to conditions: protein: recombinant; tags: N-terminal GST; dsDNA, one strand shown. The gist of the method:
as §1

The target in another assay is T5, EHF (Homo sapiens, UniProt Q9NZC4 1-300).
T5 sequence: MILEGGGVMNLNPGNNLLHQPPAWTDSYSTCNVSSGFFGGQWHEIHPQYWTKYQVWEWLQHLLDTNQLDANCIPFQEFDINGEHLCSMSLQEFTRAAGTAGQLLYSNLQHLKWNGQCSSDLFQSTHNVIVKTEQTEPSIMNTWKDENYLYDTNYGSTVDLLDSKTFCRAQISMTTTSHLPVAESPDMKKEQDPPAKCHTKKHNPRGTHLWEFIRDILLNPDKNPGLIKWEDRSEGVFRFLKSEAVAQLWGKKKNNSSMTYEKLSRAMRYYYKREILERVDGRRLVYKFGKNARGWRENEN
As to conditions: protein: recombinant; tags: N-terminal GST; dsDNA, one strand shown. The gist of the method: as §1

The target of a further assay is SPI1 (Homo sapiens, UniProt P17947 1-270). As to conditions: protein: recombinant; tags: N-terminal GST; dsDNA, one strand shown. A digest of the protocol: as §1
Another assay addresses SPIB (Homo sapiens, UniProt Q01892 1-262). Conditions: protein: recombinant; tags: N-terminal GST; dsDNA, one strand shown. A digest of the protocol: as §1
For another assay, the target named is T6, ELK3 (Homo sapiens, UniProt P41970 1-407).
T6 sequence: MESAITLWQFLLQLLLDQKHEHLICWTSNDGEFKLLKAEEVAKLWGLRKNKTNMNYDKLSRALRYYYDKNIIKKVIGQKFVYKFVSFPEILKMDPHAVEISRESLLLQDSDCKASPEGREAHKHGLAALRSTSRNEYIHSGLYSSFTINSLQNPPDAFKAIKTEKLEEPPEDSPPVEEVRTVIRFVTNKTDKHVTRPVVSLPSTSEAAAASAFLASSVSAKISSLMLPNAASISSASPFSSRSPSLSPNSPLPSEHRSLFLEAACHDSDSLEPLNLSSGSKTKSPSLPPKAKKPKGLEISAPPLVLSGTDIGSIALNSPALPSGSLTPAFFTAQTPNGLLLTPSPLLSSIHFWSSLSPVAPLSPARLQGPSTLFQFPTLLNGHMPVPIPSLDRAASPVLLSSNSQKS
Conditions: protein: recombinant; tags: N-terminal GST; dsDNA, one strand shown. A digest of the protocol: as §1

For a further assay, the target named is T7, FEV (Homo sapiens, UniProt Q99581 1-238).
T7 sequence: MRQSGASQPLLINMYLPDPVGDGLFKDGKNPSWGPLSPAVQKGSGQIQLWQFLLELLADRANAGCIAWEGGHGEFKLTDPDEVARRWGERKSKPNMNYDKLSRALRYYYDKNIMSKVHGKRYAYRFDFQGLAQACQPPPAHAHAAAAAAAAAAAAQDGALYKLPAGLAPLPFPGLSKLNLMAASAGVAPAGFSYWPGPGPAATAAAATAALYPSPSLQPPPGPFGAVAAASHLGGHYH
Conditions: protein: recombinant; tags: N-terminal GST; dsDNA, one strand shown. The gist of the method: as §1

In the next assay the target is ETV5 (Homo sapiens, UniProt P41161 1-510). Conditions: protein: recombinant; tags: N-terminal GST; dsDNA, one strand shown. A digest of the protocol: as §1
The target of another assay is HSF1 (Homo sapiens, UniProt Q00613 1-529). Conditions: protein: recombinant; tags: N-terminal GST; chain copies: 3; dsDNA, one strand shown. A digest of the protocol:
as §1

The target of the next assay is ELF4 (Homo sapiens, UniProt Q99607 1-663). Conditions: protein: recombinant; tags: N-terminal GST; dsDNA, one strand shown. A digest of the protocol:
as §1

The target in another assay is T8, ELK4 (Homo sapiens, UniProt P28324-2 1-405).
T8 sequence: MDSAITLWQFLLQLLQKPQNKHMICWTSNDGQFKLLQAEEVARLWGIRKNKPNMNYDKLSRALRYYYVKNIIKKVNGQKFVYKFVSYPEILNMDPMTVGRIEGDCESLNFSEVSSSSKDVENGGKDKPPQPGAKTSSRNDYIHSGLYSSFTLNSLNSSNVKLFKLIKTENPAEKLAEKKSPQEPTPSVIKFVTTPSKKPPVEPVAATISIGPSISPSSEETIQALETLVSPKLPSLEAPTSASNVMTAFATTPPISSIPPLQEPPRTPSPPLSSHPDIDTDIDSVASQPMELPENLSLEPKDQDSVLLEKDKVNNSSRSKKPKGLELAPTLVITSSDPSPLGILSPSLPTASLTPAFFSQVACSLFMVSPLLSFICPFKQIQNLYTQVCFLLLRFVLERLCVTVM
Conditions: protein: recombinant; tags: N-terminal GST; dsDNA, one strand shown. The gist of the method: as §1

For another assay, the target named is T9, ETV2 (Homo sapiens, UniProt O00321 1-342).
T9 sequence: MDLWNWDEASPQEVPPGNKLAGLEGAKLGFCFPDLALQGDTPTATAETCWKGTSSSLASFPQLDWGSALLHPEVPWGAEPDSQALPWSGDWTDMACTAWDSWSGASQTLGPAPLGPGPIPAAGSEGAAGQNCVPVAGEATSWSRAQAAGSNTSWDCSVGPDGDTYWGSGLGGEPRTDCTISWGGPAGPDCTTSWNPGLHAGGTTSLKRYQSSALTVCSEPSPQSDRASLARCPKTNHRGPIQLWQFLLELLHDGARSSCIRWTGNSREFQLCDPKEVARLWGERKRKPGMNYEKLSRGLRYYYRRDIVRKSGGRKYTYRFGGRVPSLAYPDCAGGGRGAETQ
Conditions: protein: recombinant; tags: N-terminal GST; dsDNA, one strand shown. The gist of the method:
as §1

The target in the next assay is T10, ELF3 (Homo sapiens, UniProt P78545 1-371).
T10 sequence: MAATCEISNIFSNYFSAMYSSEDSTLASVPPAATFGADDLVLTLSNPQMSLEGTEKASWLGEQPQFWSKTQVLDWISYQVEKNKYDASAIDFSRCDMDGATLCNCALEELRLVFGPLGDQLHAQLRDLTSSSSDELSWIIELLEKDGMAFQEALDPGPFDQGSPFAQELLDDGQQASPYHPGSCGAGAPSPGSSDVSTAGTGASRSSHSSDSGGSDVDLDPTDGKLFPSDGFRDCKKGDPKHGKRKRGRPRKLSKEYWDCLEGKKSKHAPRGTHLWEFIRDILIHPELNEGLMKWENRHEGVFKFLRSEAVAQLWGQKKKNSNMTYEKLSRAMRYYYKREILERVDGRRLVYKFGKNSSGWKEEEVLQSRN
Conditions: protein: recombinant; tags: N-terminal GST; dsDNA, one strand shown. The gist of the method: as §1

A further assay concerns the target CRX (Homo sapiens, UniProt O43186 1-299). Conditions: protein: recombinant; tags: N-terminal GST; dsDNA, one strand shown. A digest of the protocol:
as §1

A further assay concerns the target ETV1 (Homo sapiens, UniProt P50549 1-477). Conditions: protein: recombinant; tags: N-terminal GST; dsDNA, one strand shown. A digest of the protocol: as §1

SPIB, sequence (Q01892 whole entry): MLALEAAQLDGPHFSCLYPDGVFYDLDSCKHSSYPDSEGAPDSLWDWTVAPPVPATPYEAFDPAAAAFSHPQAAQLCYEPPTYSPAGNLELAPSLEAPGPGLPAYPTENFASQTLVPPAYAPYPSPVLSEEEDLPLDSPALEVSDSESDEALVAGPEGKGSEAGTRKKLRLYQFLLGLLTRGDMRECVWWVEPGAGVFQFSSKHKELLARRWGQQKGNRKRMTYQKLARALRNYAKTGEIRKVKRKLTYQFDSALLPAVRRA
CRX, sequence (O43186 whole entry): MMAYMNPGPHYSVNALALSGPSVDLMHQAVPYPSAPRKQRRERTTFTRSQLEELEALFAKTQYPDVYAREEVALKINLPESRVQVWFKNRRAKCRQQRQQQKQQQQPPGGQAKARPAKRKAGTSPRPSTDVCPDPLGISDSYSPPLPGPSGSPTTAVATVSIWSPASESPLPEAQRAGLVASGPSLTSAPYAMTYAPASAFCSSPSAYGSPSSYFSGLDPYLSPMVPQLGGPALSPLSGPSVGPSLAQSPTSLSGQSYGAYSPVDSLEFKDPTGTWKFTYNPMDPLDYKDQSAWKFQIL
ETV1, sequence (P50549 whole entry): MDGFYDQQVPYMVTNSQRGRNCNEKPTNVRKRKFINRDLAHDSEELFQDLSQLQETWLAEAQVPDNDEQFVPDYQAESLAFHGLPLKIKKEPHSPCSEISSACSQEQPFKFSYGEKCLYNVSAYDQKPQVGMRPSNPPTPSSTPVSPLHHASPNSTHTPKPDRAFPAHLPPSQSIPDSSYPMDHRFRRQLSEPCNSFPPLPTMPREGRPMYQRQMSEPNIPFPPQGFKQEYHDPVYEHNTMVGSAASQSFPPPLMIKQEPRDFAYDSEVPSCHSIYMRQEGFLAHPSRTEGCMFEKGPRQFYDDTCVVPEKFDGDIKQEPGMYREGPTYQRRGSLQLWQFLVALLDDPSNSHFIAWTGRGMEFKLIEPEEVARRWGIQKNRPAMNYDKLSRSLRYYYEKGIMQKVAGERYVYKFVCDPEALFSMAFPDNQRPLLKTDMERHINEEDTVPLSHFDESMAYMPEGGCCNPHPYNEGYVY
ETV5, sequence (P41161 whole entry): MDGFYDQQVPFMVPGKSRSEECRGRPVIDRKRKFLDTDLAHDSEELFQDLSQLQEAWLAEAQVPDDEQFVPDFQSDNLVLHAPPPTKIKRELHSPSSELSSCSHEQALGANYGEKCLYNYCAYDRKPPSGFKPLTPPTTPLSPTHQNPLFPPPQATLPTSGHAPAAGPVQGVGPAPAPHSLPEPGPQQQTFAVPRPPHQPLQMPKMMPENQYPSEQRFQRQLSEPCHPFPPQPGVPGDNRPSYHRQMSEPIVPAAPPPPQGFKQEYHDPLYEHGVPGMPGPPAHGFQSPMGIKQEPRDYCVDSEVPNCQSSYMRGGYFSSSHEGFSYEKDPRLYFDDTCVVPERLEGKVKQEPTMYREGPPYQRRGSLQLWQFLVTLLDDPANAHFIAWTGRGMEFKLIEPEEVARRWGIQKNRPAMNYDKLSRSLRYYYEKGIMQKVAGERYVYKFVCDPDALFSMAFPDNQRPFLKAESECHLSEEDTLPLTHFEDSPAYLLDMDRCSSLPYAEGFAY
HSF1, sequence (Q00613 whole entry): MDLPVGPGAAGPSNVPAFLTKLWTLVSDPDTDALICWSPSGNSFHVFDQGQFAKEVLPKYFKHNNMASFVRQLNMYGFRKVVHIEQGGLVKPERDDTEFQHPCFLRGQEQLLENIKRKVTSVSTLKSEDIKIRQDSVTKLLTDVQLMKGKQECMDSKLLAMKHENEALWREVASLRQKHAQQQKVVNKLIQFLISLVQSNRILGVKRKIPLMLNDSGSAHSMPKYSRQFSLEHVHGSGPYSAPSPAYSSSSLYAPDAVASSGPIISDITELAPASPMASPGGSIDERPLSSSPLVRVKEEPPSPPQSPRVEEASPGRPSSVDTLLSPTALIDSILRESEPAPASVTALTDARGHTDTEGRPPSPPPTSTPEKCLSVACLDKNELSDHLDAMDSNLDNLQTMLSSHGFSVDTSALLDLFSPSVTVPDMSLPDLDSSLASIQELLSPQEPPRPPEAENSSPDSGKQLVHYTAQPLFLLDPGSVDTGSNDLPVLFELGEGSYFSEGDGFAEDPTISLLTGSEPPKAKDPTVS
ELF4, sequence (Q99607 whole entry): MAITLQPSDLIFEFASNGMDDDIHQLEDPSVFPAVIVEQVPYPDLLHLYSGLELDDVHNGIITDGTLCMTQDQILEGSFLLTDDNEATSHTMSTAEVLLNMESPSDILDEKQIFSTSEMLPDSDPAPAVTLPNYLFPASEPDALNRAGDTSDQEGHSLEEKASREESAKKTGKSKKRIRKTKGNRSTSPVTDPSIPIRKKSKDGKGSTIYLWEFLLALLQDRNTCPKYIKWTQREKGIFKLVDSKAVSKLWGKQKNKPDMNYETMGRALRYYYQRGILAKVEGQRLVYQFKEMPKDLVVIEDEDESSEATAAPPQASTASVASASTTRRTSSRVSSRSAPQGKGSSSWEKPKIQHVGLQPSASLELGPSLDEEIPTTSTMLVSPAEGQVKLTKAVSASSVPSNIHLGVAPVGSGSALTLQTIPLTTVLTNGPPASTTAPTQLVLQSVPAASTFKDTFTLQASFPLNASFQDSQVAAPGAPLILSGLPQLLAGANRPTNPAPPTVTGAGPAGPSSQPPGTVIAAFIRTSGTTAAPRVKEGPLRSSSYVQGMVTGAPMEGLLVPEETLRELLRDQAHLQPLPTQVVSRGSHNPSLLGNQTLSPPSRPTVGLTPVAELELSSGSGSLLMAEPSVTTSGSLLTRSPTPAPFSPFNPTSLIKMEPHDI
ELF1, sequence (P32519 whole entry): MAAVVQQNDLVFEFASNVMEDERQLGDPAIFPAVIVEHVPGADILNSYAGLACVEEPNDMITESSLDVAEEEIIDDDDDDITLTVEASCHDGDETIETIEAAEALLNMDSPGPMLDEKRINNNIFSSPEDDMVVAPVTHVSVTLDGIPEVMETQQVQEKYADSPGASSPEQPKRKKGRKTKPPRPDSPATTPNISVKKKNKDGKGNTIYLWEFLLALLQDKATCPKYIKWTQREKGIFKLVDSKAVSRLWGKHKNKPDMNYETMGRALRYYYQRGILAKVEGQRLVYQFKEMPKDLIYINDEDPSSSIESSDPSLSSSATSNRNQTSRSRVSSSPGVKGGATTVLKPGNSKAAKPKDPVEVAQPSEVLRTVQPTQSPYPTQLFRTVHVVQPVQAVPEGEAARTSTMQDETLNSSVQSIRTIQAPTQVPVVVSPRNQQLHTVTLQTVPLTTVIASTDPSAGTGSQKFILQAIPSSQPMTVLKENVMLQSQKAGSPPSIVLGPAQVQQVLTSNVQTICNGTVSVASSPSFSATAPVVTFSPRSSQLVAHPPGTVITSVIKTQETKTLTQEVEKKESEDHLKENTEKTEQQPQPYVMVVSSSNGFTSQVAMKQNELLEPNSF

With TTACGC, the binding signal in the assay with FLI1 was 1.15 fold enrichment (6-mer frequency, TF over GST control); with ELK1, 1.06 fold enrichment (6-mer frequency, TF over GST control); with GABPA, 1.07 fold enrichment (6-mer frequency, TF over GST control); with ERG, 1.08 fold enrichment (6-mer frequency, TF over GST control); with ELF1, 1.12 fold enrichment (6-mer frequency, TF over GST control); with EHF, 1.06 fold enrichment (6-mer frequency, TF over GST control). Further, the binding signal with SPI1 is 1.07 fold enrichment (6-mer frequency, TF over GST control); with SPIB, 1.02 fold enrichment (6-mer frequency, TF over GST control); in the assay with ELK3 it was 1.21 fold enrichment (6-mer frequency, TF over GST control); with FEV, 1.1 fold enrichment (6-mer frequency, TF over GST control); in the assay with ETV5, 1.19 fold enrichment (6-mer frequency, TF over GST control); with HSF1, 1.39 fold enrichment (6-mer frequency, TF over GST control). For the same sequence, the binding signal in the assay with ELF4 is 1.19 fold enrichment (6-mer frequency, TF over GST control); with ELK4, 1.04 fold enrichment (6-mer frequency, TF over GST control); with ETV2, 1.16 fold enrichment (6-mer frequency, TF over GST control); with ELF3, 1.01 fold enrichment (6-mer frequency, TF over GST control); with CRX, 1.81 fold enrichment (6-mer frequency, TF over GST control); with ETV1 it was 1.13 fold enrichment (6-mer frequency, TF over GST control).
